In PubChem BioAssay one finds composite z-score and composite Z-score data, which are given here for 13 compounds.

Structures are written as SMILES. Several values for one entry are separate records, joined by “and”; a condition that tells them apart may be missing. Equal entries are not always repeated. Activity calls are given as the source filed them.

In test [1] the target is Albumin (Bos taurus) (UniProt P02769). As to the kind of experiment: compounds binding labelled BSA control protein – biochemical, small-molecule microarray, Alexa647 label, 635/667 nm fluorescence, artefact control for SMM control protein annotation, profiling panel (AID 1118).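 Further: score merges 667 nm emission intensity and signal-to-noise per printed compound spot.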 The settings on record: BSA-A647 binding, fluorescence 635 nm, higher = more signal.
A short description of test [2]: probe aXIP binding to arrayed compounds – biochemical, NeuroSMM set, 635/667 nm fluorescence, primary screen (AID 1119).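 Further: probe is the protein aXip251-270 applied at 1 µg/mL to compound-printed slides; binding of probe to printed compounds measured as 667 nm fluorescence plus signal to noise.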 The settings on record: small-molecule microarray, higher = more signal, called active from +8 up or from −8 down.
The nature of test [3]: probe aNOTCH3 binding on compound microarray – biochemical, small-molecule microarray, 635/667 nm fluorescence, primary screen (AID 1120).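 Further: probe is a biotin-tagged antibody raised against NOTCH3 rather than NOTCH3 protein; score merges spot fluorescence near 667 nm with spot signal to noise.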 The note with it: higher = more signal.
Test [4] can be described thus: probe aNOTCH2 binding on compound microarray – biochemical, small-molecule microarray, 635/667 nm fluorescence, primary screen (AID 1121).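 Further: score merges feature fluorescence read at 667 nm with its signal to noise.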 The settings on record: higher = more signal.
For test [5], the target named is Carbonic anhydrase 2 (Homo sapiens) (UniProt P00918). As to the kind of experiment: compounds binding carbonic anhydrase 2 – biochemical, small-molecule microarray, Alexa647-labelled CAII, profiling panel (AID 1122). The settings on record: CAII-A647 binding fluorescence, higher = more signal.
Test [6] in a line: COS7 lysate on small-molecule microarray, probe aHis, 635 nm (AID 1123).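 Further: z-score combines 667nm fluorescence intensity with signal-to-noise per printed compound spot.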 The note with it: COS7 cell lysate, fluorescence, higher = more signal.
Test [7] is described as follows: probe aLAP1 signal on lysate-treated microarray – cell lysate, small-molecule microarray, COS7 lysate, primary screen (AID 1124).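 Further: lysate comes from COS7 cells expressing LAP1 and is applied at 0.3 µg/mL; score merges spot fluorescence near 667 nm with signal-to-noise over triplicate slides.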 The settings on record: probe aLAP1, fluorescence, higher = more signal.
Test [8] relates to Sam68 (KHDRBS1). Kind of test: compounds binding KHDRBS1 protein – biochemical, small-molecule microarray, 635 nm fluorescence, primary screen (AID 1125).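 Further: score merges 667 nm channel intensity with signal to noise over triplicate slides.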 The note with it: higher = more signal.
In test [9] the test system is Chordin-like protein 2 (CHRDL2). As to the kind of experiment: compounds binding chordin-like 2 – biochemical, small-molecule microarray, 635 nm fluorescence, primary screen (AID 1126).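 Further: printed compound slides probed with Chrdl2 protein at 4 µg/mL for 1 h at 4 C; score merges 667 nm emission intensity with signal to noise over three replicate slides.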 The note with it: fluorescence 635 nm, higher = more signal.
Test [10] addresses Concanavalin-A (Canavalia ensiformis) (UniProt P02866). As to the kind of experiment: compounds binding concanavalin A lectin – biochemical, small-molecule microarray, Alexa647 label, 635 nm, artefact control for SMM control protein annotation, primary screen (AID 1127).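 Further: z combines 667 nm emission intensity with signal-to-noise across three replicate slides.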 The note with it: ConA-A647 binding fluorescence, higher = more signal.

Chain of Concanavalin-A (Canavalia ensiformis) (P02866 whole entry, looked up): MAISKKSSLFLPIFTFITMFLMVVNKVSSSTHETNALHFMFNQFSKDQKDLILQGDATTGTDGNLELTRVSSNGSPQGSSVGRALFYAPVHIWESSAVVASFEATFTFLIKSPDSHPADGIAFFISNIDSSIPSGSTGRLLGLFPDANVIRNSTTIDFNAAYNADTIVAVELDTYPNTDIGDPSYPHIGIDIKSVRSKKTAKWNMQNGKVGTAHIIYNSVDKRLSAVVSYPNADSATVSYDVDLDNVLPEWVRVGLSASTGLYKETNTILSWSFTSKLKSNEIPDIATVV
Chain of Albumin (Bos taurus) (P02769 whole entry, looked up): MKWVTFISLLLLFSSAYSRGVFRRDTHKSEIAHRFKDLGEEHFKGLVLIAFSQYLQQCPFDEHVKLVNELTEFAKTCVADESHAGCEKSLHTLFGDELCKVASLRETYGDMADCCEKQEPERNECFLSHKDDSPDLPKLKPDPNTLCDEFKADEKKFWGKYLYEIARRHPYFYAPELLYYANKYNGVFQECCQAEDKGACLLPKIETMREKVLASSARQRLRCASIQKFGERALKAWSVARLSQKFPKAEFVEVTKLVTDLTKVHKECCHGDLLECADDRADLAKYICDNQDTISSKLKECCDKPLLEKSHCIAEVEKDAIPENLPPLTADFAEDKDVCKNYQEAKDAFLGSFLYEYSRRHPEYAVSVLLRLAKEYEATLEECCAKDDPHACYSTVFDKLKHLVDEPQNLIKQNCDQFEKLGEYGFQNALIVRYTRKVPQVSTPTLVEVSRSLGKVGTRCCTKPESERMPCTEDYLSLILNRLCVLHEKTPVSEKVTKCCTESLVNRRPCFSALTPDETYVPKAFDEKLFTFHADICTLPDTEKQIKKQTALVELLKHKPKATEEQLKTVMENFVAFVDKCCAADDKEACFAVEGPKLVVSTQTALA

Turning to `CO[C@H]1COC(=O)[C@H](C)NC(=O)CC=C[C@@H](C)[C@H](OC)COC(=O)CC=C[C@@H]1C`, the composite z-score is -0.956 in test [1]; -0.0716 in test [3]; -0.161 in test [4]; -0.719 in [5]; -0.705 in test [6]; -0.796 in test [7]. In addition, the composite z-score in [8] was -0.25; in [9], 1.49; in [10] it was -1.85. In [2], the composite Z-score was 0.536 (inactive).

For `C=CCN(Cc1ccccc1)C(=O)C1N(CCCCCCO)C(=O)C2C(C(=O)O)C3C=CC21O3` (stereo not given), the composite z-score in test [1] was -0.198 and 0.768; in [3] it was -0.541 and -0.445; in test [4], -0.14 and -0.154; in test [5] it was 0.812 and 0.904; in test [6] it was -0.376 and -0.155; in test [7] it was -0.694 and -0.332. For the same compound, the composite z-score in test [8] is -0.442 and -1.97; in test [9] it was -3.18 and -2.25; in [10], -0.588 and -2.21. In addition, in [2], the composite Z-score is -0.461 (inactive) and -0.2 (inactive).

Regarding `C=CCN(CCCCC)C(=O)C1N(c2c(Cl)cccc2CO)C(=O)C2C(C(=O)O)C3C=CC21O3` (stereo not given), the composite z-score in test [1] is -1.16 and -0.735; in [3] it was -0.508 and -0.548; in [4], -0.245 and -0.184; in test [5] it was 0.846 and 0.315; in [6] it was -0.115 and -0.621; in test [7], -0.0989 and -0.178. For the same compound, the composite z-score in test [8] was -0.331 and -0.297; in test [9], -2.24 and -2.28; in test [10], -1.5 and -0.938. The composite Z-score in [2] was -0.823 (inactive) and 0.131 (inactive).

On to `C=C[C@@H](OC)[C@H](O)c1ccc(OCCO)cc1`, for which the composite z-score in test [1] is -0.128 and 0.397; in test [3] it was -0.323 and -0.465; in test [4], -0.227 and -0.142; in test [5] it was 0.831 and 0.847; in [6], -0.236 and -0.474; in test [7] it was 1.48 and -0.402. For the same compound, the composite z-score in test [8] was -0.352 and -1.38; in test [9], -0.866 and -1.44; in test [10], -1.26 and -1.04. In addition, in test [2], the composite Z-score was -0.158 (inactive) and -0.292 (inactive).

In the case of `C=CCN(CCCCC)C(=O)C(c1cccs1)N(C(=O)/C=C\C(=O)O)c1c(Cl)cccc1CO` (stereo not given), the composite z-score in test [1] is -0.678 and -0.603; in test [3], -0.533 and -0.396; in test [4], -0.057 and -0.187; in test [5], 0.91 and 0.768; in test [6], -0.774 and -0.96; in test [7] it was 1.62 and -0.0008. Further, the composite z-score in [8] is -1.09 and -1.41; in [9] it was -2.67 and -1.87; in [10], -0.906 and -1.52. Besides, the composite Z-score in test [2] was -0.798 (inactive) and 0.414 (inactive).

As for `CON(C)C(=O)c1nnc2c3ccccc3n(S(=O)(=O)c3ccc(C)cc3)c2n1`, the composite z-score in [1] was 0.622 and 0.0016; in [3], -0.0111 and 0.211; in [4] it was -0.104 and -0.109; in [5], 0.393 and 0.481; in test [6] it was 0.19 and 1; in [7] it was 0.101 and 0.208. Also, the composite z-score is 0.41 and 1.3 in test [8]; 0.828 and 0.553 in [9]; 1.1 and 1.14 in [10]. In [2], the composite Z-score was 0.891 (inactive) and 0.79 (inactive).

As for `C=CCN(C(=O)C1N(c2ccc(CCO)cc2)C(=O)C2C(C(=O)O)C3C=CC21O3)c1ccc(OC)cc1` (stereo not given), the composite z-score was -0.326 and -0.0621 in [1]; -0.285 and -0.585 in test [3]; -0.14 and -0.0932 in [4]; 0.93 and 0.471 in test [5]; -0.188 and -0.412 in test [6]; -0.0393 and -0.133 in test [7]. Besides, the composite z-score in [8] was 0.0118 and -1.55; in test [9], -0.726 and -2.53; in test [10], 0.287 and -1.64. Further, the composite Z-score in test [2] was -0.177 (inactive) and -0.773 (inactive).

Regarding `C[N+](C)(C)CCCCNC(=O)[C@H]1C[C@H]2C(=O)N[C@@H](CCCC[N+](C)(C)C)C(=O)N2[C@H]1c1cccc(OCCO)c1`, the composite z-score in test [1] was -0.741 and -0.3; in test [3], 0.0533 and 0.245; in [4] it was -0.0974 and -0.131; in test [5], 0.851 and 0.463; in [6] it was 1.38 and 1.49; in test [7], 0.848 and 0.953. Also, the composite z-score in test [8] is 0.25 and 1.32; in test [9] it was 1.17 and 1.53; in test [10], 0.744 and 1.05. Besides, in test [2], the composite Z-score was 2.4 (inactive) and 1.3 (inactive).

`C=CCN(CCCCC)C(=O)C1N(c2ccc(CCO)cc2)C(=O)C2C(C(=O)O)C3C=CC21O3` (stereo not given): the composite z-score is 0.193 and 0.344 in test [1]; -0.474 and 0.157 in test [3]; -0.127 and -0.0716 in test [4]; -0.349 and 0.574 in [5]; -0.632 and -0.323 in test [6]; -0.18 and -1.2 in test [7]. Moreover, the composite z-score was -0.393 and -0.951 in test [8]; -0.914 and -1.38 in test [9]; -1.1 and -1.15 in test [10]. The composite Z-score in [2] is -1.27 (inactive) and -0.154 (inactive).

Turning to `CC(C)=CCCC(C)=CCON=C1C[C@@H](O)[C@@H](O)[C@@H]2[C@@H]3C(=O)N([C@@H](C)c4ccccc4)C(=O)[C@@H]3CC[C@H]12`, the composite z-score in test [1] is 0.799; in test [3], -0.0048; in test [4] it was 0.296; in [5], 0.206; in test [6] it was 1.37; in test [7] it was 0.308. Also, the results for the composite z-score in test [8], in test [9] and in [10] were 1.12, 1.03 and 0.0996, respectively. Moreover, in test [2], the composite Z-score was -0.501 (inactive).

Regarding `COC(=O)C1=C(C)N(Cc2ccccc2)[C@]23O[C@](C(=O)OC)(C(=O)N2[C@@H]1c1ccccc1)[C@@H](C(=O)OC)[C@H]3C(=O)OC`, the composite z-score was 0.0583 and -0.396 in test [1]; -0.0947 and -0.0892 in [3]; -0.165 and -0.106 in test [4]; 0.266 and -0.244 in test [5]; 0.189 and -0.172 in [6]; -0.429 and -0.258 in test [7]. Further, the composite z-score in test [8] was -0.192 and 0.227; in test [9], -0.34 and 0.406; in [10] it was -1.07 and 0.249. Further, in [2], the composite Z-score is -0.179 (inactive) and -0.813 (inactive).

As for `CC(C)CCN1CCc2nc(-c3ccccc3)c3c(c2C1)CO[C@@H](C)C3`, the composite z-score in [1] is 0.69; in [3] it was -0.0362; in test [4], -0.16; in [5], 0.15; in test [6], 0.463; in test [7], -0.616. The composite z-score in [8] amounted to 1.06; in test [9] it was 0.656; in [10], 0.263. Also, the composite Z-score in test [2] was -0.835 (inactive).

Take `C=C[C@@H](C)[C@@H](O)c1ccc(OCCO)cc1`: the composite z-score is -0.342 and 0.259 in test [1]; -0.701 and -0.608 in [3]; -0.153 and -0.199 in [4]; 0.8 and 0.731 in test [5]; -0.217 and -0.451 in test [6]; -0.262 and -0.524 in test [7]. In addition, the composite z-score was -0.97 and -0.832 in test [8]; -3.22 and -2.09 in test [9]; -1.86 and -0.87 in [10]. For the same compound, the composite Z-score in test [2] is 0.142 (inactive) and -0.0636 (inactive).
